Where “and” joins values, the source holds several entries; their conditions need not be identical. Equal values may be shown once. Some structures have more than one record in an assay (separate samples or runs), and their calls can disagree. Calls of active or inactive are those of the source. The calls were made as follows: active = hit-call score of the fitted dose curve at least 0.9, where 1 is the maximum; inactive = score below 0.9.
Read-out: Interleukin-1 alpha (IL1a), IL1A (gene 3552)
Assay: BSK_KF3CT_IL1a: BioMAP Diversity Plus: KF3CT Assay for Interleukin-1 alpha (IL1a) Biomarker Activity (AID 2283070)
Settings: primary human keratinocytes with fibroblasts; actives raise or lower the signal
Protocol: BSK_KF3CT is a cell-based, multiplexed-readout assay that uses keratinocytes and foreskin fibroblasts, a human skin primary cell co-culture, with measurements taken at 24 hours after chemical dosing in a 96-well plate.BSK_KF3CT_IL1a is an assay component measured in the BSK_KF3CT assay. It measures IL-1a antibody related to regulation of gene expression using ELISA technology.Data from the assay component BSK_KF3CT_IL1a was analyzed into 1 assay endpoint. This assay endpoint, BSK_KF3CT_IL1a, was analyzed with bidirectional fitting relative to DMSO as the negative control and baseline of activity. Using a type of binding reporter, gain or loss-of-signal activity can be used to understand changes in the signaling as they relate to the gene IL1A. Furthermore, this assay endpoint can be referred to as a primary readout, because this assay has produced multiple assay endpoints where this one serves a signaling function. To generalize the intended target to other relatable targets, this assay endpoint is annotated to the cytokine intended target family, where the subfamily is interleukins.
The levels of cell surface (or secreted, indicated by the prefix "s") biomarker endpoints were measured by ELISA. Overt cytotoxicity to cells in confluent adherent cultures (all systems other than the BT system) was assessed by measuring total protein levels using sulforhodamine B (SRB) staining in parallel cultures at the time of biomarker measurements, indicated as SRB endpoints. For proliferation assays for adherent cell types, individual cell types are cultured at sub-confluence and relative cell numbers quantified by SRB staining at time points optimized for each system (48 h: 3C and CASM3C systems; 72 h: BT and HDF3CGF systems; 96 h: SAg system). SRB was performed by staining cells with 0.1% SRB after fixation with 10% TCA and reading wells at 560 nm.Viability and proliferation of PBMC (T cells) was quantified by Alamar Blue reduction for the SAg and BT systems. For PBMC viability (referred to as PBMC Cytotoxicity within the assay endpoint names), cells were plated (75,000/well in a 96-well plate) and then chemical samples added for 1 h before addition of activators, SEB and TSST-1 (20 ng/mL final concentration each). Cells were incubated for 90 h. Then, Alamar Blue (20 uL/well) (Invitrogen, Cat DAL1100) was added for 6 h, and the plates were read with a fluorescence microplate reader at 546/580 nm (excitation/emission). For PBMC proliferation, cells were plated and activated as above but incubated for only 16 h prior to addition of Alamar Blue. Plates were read after 6 h.

| SMILES | outcome | AC50 |
| --- | --- | --- |
| C#C[C@]1(O)CC[C@H]2[C@@H]3CCC4=CC(=O)CC[C@@H]4[C@H]3CC[C@@]21CC | inactive | – |
| O=C(c1ccc(O)cc1O)c1ccc(O)cc1O | inactive | – |
| COC(=O)CSc1cc(N=c2sc(=O)n3n2CCCC3)c(F)cc1Cl | inactive | – |
| COC(=O)c1c(Cl)nn(C)c1S(=O)(=O)NC(=O)Nc1nc(OC)cc(OC)n1 | inactive | – |
| OB(O)O | inactive | – |
| S=C([S-])NCCNC(=S)[S-].[Mn+2] | inactive | – |
| COC(=O)c1cccc(C)c1S(=O)(=O)NC(=O)Nc1nc(OCC(F)(F)F)nc(N(C)C)n1 | inactive | – |
| O=C(O)C1(C(=O)Nc2ccc(Cl)cc2Cl)CC1 | inactive | – |
| CSC(=O)c1cccc2nnsc12 | inactive | – |
| O=C(Nc1ccc([N+](=O)[O-])cc1Cl)c1cc(Cl)ccc1O | – | 0.735 µM (active) |
| c1ccc2[nH]c(-c3cscn3)nc2c1 | inactive | – |
| CN(C)C(=O)Nc1ccc(Cl)c(Cl)c1 | inactive | – |
| CCOC(=O)[C@H](C)Oc1ccc(Oc2nc3ccc(Cl)cc3o2)cc1 | inactive | – |
| C[C@]12CC[C@@H]3c4ccc(O)cc4C[C@@H](CCCCCCCCCS(=O)CCCC(F)(F)C(F)(F)F)[C@H]3[C@@H]1CC[C@@H]2O (stereo not given in full) | inactive | – |
| CCOC(=O)C(C)Oc1ccc(Oc2cnc3cc(Cl)ccc3n2)cc1 (stereo not given) | inactive | – |
| COC(=O)c1ccccc1S(=O)(=O)NC(=O)Nc1nc(OC(F)F)cc(OC(F)F)n1 | inactive | – |
| S=C(S)NCCNC(=S)S.[Mn+2].[S-]C([S-])=NCCN=C([S-])[S-].[Zn+2] | inactive | – |
| CCSC(=O)N(CC(C)C)CC(C)C | inactive | – |
| COC(=O)c1ccc(CNS(C)(=O)=O)cc1S(=O)(=O)NC(=O)Nc1nc(OC)cc(OC)n1 | inactive | – |
| C=CCOC(Cn1ccnc1)c1ccc(Cl)cc1Cl (stereo not given) | inactive | – |

| SMILES | outcome | AC50 |
| --- | --- | --- |
| CCN(Cc1c(F)cccc1Cl)c1c([N+](=O)[O-])cc(C(F)(F)F)cc1[N+](=O)[O-] | – | 8.48 µM (active) |
| CCCCOC(=O)[C@@H](C)Oc1ccc(Oc2ccc(C(F)(F)F)cn2)cc1 | inactive | – |
| O=C(O)c1ccccc1 | inactive | – |
| CC1(C)C(C=C(Cl)Cl)C1C(=O)OCc1cccc(Oc2ccccc2)c1 (stereo not given) | inactive | – |
| c1ccc(Nc2ccccc2)cc1 | inactive | – |
| N#CSCSc1nc2ccccc2s1 | – | 7.76 µM (active) and 11.4 µM (active) |
| CCCOC(=O)NCCCN(C)C | inactive | – |
| CCCOC(=O)c1ccc(C(=O)OCCC)nc1 | inactive | – |
| CCCCC(CC)CN1C(=O)C2C3C=CC(C3)C2C1=O (stereo not given) | inactive | – |
| COCCO | inactive | 0.8 µM (active) |
| CCOC(=O)c1ccc(O)cc1 | inactive | – |
| Cc1nn(C)c(Oc2ccccc2)c1C=NOCc1ccc(C(=O)OC(C)(C)C)cc1 | inactive | – |
| CCC(C)OC(=O)N1CCCCC1CCO (stereo not given) | inactive | – |
| CCCN(CCC)c1c([N+](=O)[O-])cc(C(F)(F)F)c(N)c1[N+](=O)[O-] | – | 31.3 µM (active) |
| CC(C)CCCCCCc1ccc(O)cc1 | – | 8.32 µM (active) |
| COc1nc(C)nc(NC(=O)NS(=O)(=O)c2ccccc2OCCCl)n1 | inactive | – |
| CCNc1nc(N)nc(Cl)n1 | inactive | – |
| CC(C)(c1ccc(O)cc1)c1ccc(O)cc1 | inactive | – |
| N[C@@H](Cc1cc(I)c(Oc2ccc(O)c(I)c2)c(I)c1)C(=O)O | inactive | – |

Source: PubChem BioAssay (EPA / NIEHS)
